Screens from PubChem.
Hits are enriched below; roughly 0.41% of the tested compounds scored in any of these assays.
aGlu spleen mod: inhibitors or activators of human alpha-glucosidase in spleen homogenate | human spleen homogenate, 4-MU-alpha-glucoside fluorescence | Potency, µM (highest dose often 79.9 µM), without a hit: at the highest dose activity change, negative = inhibition, hits mostly inhibitors | 0.006% of 240,000 active;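 note: potency is the fitted concentration of half-maximal effect; 0% = enzyme with vehicle and -100% = no enzyme basal signal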
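Compounds were titrated against alpha-glucosidase in spleen homogenate at pH 5.0, with 1 mM 4-methylumbelliferyl substrate for 40 min at 37 C. Reactions were quenched with pH 10 NaOH/glycine and fluorescence measured.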
N370S GC: N370S glucocerebrosidase modulation, Gaucher chaperone candidate; 0.092% of 330,000 active; Potency, µM (series often up to 59.4 µM), without a hit: top-dose activity change, negative = inhibition, most hits filed as inhibitors; P04062; N370S GC spleen homogenate, 4MU-glucoside fluorescence;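 note: potency is the fitted concentration of half-maximal effect; 0% = full enzyme activity and -100% = no enzyme basal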
GAA inhib: inhibitors of human lysosomal alpha-glucosidase. P10253. purified human GAA, 4-MU-alpha-glucoside fluorescence. Potency, µM (doses to about 76.9 µM), without a hit: at the top dose activity change, negative = inhibition, actives largely listed as inhibitors. 0.005% of 200,000 active. AID 1466;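 note: potency is the fitted concentration of half-maximal effect; plate controls were uninhibited enzyme wells for no effect and no-enzyme background for full effect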
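Endpoint fluorogenic read: 20 min room-temperature reaction of 4 nM human alpha-glucosidase with 400 uM 4-methylumbelliferyl-alpha-D-pyranoside, pH 5.0, quenched with 1M NaOH/1M glycine pH 10. AC50 from Hill modeling.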
GAA glycogen mod: GAA glycogen-cleavage inhibition or activation | P10253 | recombinant GAA, glycogen substrate, Amplex Red glucose oxidase fluorescence | Potency, µM (doses to about 76.4 µM), inactives show top-dose activity change, negative = inhibition, actives largely listed as inhibitors | 0.38% of 300,000 active;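 note: potency is the fitted concentration of half-maximal effect; 0% = full enzyme reaction and -100% = no-enzyme basal signal; the screen sought inhibitors and activators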
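Natural-substrate format: glycogen cleavage by 4 nM human enzyme, glucose read by Amplex Red coupling (Ex 573, Em 610 nm). Normalized to enzyme and no-enzyme controls.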
GLA inh pH 4.5: alpha-galactosidase A (human) inhibition, pH 4.5 | purified enzyme, 4-MU-alpha-Gal fluorescence, pH 4.5 | activity change, negative = inhibition, % at 105 µM | 230,000 tested, under 10 active | AID 1467;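 note: 0% = full activity with enzyme and -100% = basal without enzyme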
aGal spleen mod: inhibitors or activators of human alpha-galactosidase in spleen homogenate; P06280; human spleen homogenate, 4MU-alpha-Gal fluorescence, 40 min; Potency, µM (titrated, usually from 80 µM), inactives show at the top dose activity change, negative = inhibition, usual class: inhibitors; 0.008% of 240,000 active; AID 2107;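 note: potency is the fitted concentration of half-maximal effect; 0% = enzyme with vehicle and -100% = no enzyme basal signal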
Target sequence (P06280 32-429 limits assumed): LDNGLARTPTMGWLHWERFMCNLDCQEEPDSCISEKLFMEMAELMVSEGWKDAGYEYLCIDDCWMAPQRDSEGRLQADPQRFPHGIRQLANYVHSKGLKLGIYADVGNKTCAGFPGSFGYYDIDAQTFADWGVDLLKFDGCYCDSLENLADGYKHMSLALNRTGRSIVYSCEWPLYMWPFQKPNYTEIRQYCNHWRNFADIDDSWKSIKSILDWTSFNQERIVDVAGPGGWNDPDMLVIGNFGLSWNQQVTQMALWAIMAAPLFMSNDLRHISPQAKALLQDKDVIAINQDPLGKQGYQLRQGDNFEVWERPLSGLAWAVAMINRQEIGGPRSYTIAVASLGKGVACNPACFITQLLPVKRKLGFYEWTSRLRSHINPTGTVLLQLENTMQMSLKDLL
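qHTS titration in buffer at pH 5.0. Alpha-galactosidase activity in spleen homogenate was measured via 4-methylumbelliferone release from 1 mM fluorogenic substrate after 40 min at 37C and a pH 10 stop. AC50 came from Hill fits of control-normalized data.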
The depositor's hits bear a star; ? = inconclusive; . = no result shown; [ ] = dose if it differs, or a comment. Calls come from the whole dose curve; as a rule, active = well fitted curve in the direction sought with a large enough effect; inconclusive = small, poorly fitted or top-dose-only effect, or another doubt; inactive = no such curve, though single readings can be large; an effect the other way counts as inactive or inconclusive.

SMILES	aGlu spleen mod	N370S GC	GAA inhib	GAA glycogen mod	GLA inh pH 4.5	aGal spleen mod
CN=c1scc(-c2cccs2)n1/N=C/c1ccc(O)c(O)c1O	3%	-8%	?	?	-8	-6%
O=C(NC(=S)N1CCN(c2ccc(O)cc2)CC1)c1cccs1	-2%	-6%	.	10µM*	-2	5%
Nc1[nH]nc2nc3ccccc3cc12	-4%	9%	-1%	?	-1	6%
O=c1cc(-c2ccccc2)oc2c(O)c(O)ccc12	16%	-12%	.	.	-11	22%
Cc1ccc(-c2nc3cccc(C)n3c2Nc2ccc3c(c2)OCO3)o1	.	.	.	1.8µM*	.	.
COC(=O)C(N)Cc1ccc(O)c(O)c1 (stereo unspecified)	-11%	-6%	-3%	3.1µM*	6	-4%
COC(=O)c1[nH]c2ccc(Cl)cc2c1NC(=O)Oc1ccccc1	0%	10%	9%	25µM*	5	13%
O/N=C1\CCCc2nnc3c(c21)CCCC3	1%	12%	-8%	-9%	10	5%
CCCCN1C[C@H](C)[C@@H](CC(=O)NCc2ccccc2)C1=O	.	-1%	.	-2%[76.3 µM]	.	.
COc1ccc(S(=O)(=O)N2CCC(C(=O)Nc3ccc(Oc4ccccc4)cc3)CC2)cc1OC	.	.	.	11µM*	.	.
OC(COC(c1ccc(Cl)cc1)c1ccc(Cl)cc1)CN1CCc2ccccc2C1 (stereo unspecified)	-1%	7.9µM*	-2%	8%	-10	-4%
Cc1cccc(C)c1NC(=O)CCS(=O)(=O)c1cccc2nonc12	.	1%	.	0%	.	.
Oc1ccc(Br)cc1-c1nc2cnccn2c1NC1CCCC1	-5%	5%	0%	16µM*	-11	-16%
Oc1ccc(Br)cc1/C=N/n1c(-c2ccccc2)n[nH]c1=S	.	-2%	.	.	.	.
CCOc1cc(/C=N/Nc2nnc(C)n2N)ccc1O	.	-13%	.	11µM*	.	.
Cc1cc(C)c(S(=O)(=O)Nc2ccc(O)cc2)cc1C	0%	6%	-1%	14µM*	-4	2%
Cc1ccc(NC(=O)CSc2nnc(C)c(=O)[nH]2)cc1	.	.	.	-7%[76.3 µM]	.	.
Oc1ccc(/C=N/NC(=S)NCC2CCCO2)cc1 (stereo unspecified)	-11%	.	-2%	32µM*	-10	-1%
O=C(CC1SC(=O)N(c2ccccc2)C1=O)Nc1cccc2ccccc12 (stereo unspecified)	-2%	-8%	.	?	0	4%
CC(C)(C)N(Cc1ccccc1)C(=O)COC(=O)CN1C(=O)NC2(CCCC2)C1=O	.	-9%	.	3%[76.3 µM]	.	.
COC(=O)c1ccc(C23CC4(C2)[C@H](CN(Cc2ccc(C(F)(F)F)cc2)[C@@H]4c2ccccc2)C3c2ccc(Cl)nc2)cc1 (stereo partly specified)	-1%	-10%	.	5%	0	0%
Nc1cc(Cl)c(N)c(Cl)c1	-7%	-4%	.	.	.	-2%
O=C(COc1ccccc1)Nc1ccncc1Cl	.	3%	.	-8%[76.3 µM]	.	.
COc1cc(/C=N/N2C(=O)CSC2=S)ccc1O	1%	-23%	1%	32µM*	-1	0%
Oc1ccc(-c2csc(Nc3ncccn3)n2)c(O)c1	6%	-10%	-2%	-26%	0	6%
SMILES	aGlu spleen mod	N370S GC	GAA inhib	GAA glycogen mod	GLA inh pH 4.5	aGal spleen mod
Cc1ccc(NNC(=O)c2c(F)cccc2Cl)cc1C	-2%	10%	.	25µM*	-11	2%
O=C(COc1ccccc1C(=O)N/N=C\c1ccc(O)c(O)c1)N/N=C/c1ccc(O)c(O)c1	-21%	-3%[12.8 µM]	-6%	3.1µM*	-5	-8%
CC(c1ccon1)N(C)C(=O)CCc1nnc(C2(c3ccc(Cl)cc3)CCC2)o1 (stereo unspecified)	4%	4%	3%	-5%	4	5%
COC(=O)Cc1c(C)nc2nc(Cc3ccccc3)[nH]n2c1=O	9%	6%	3%	-1%	-2	5%
O=C(CCl)Nc1ccc2c(c1)OCO2	-3%	?	2%	1%	1	-2%
CC12CCC(C(=O)NNc3ccccc3)(OC1=O)C2(C)C (stereo unspecified)	-4%	-15%	5%	28µM*	-1	0%
COc1cc(CN2CCN(c3cccc(C)c3C)CC2)cc(OC)c1O	-16%	-3%	-9%	28µM*	4	-25%
Cc1ccc(CNC(=O)c2ccc(CNS(=O)(=O)c3ccc4c(c3)C(C)(C)C(=O)N4C)cc2)o1	.	-6%	.	12%[76.3 µM]	.	.
Oc1ccc(Br)cc1C=Nc1cccn2cc(-c3ccccc3)nc12	-2%	4.5µM*	11%	?	8	-10%
C/C(=C\C(=O)c1ccccc1)Nc1ccc2c(c1)OCO2	4%	-10%	4%	16µM*	8	-1%
C=CCc1c(C)nc(-c2ccccc2)nc1N/N=C(\C)c1ccccc1	-1%	10µM*	5%	?	-1	5%
COC(=O)c1ccc2c(=O)n(CCCCCC(=O)N3CCN(c4ccc(F)cc4)CC3)c(=O)[nH]c2c1	10%	12%	?	-4%	-6	6%
CCCOc1cccc(-c2nn(-c3ccccc3)cc2/C=C(\C#N)C(=O)NCCCn2ccnc2)c1	-17%	-24%	-9%	-11%	-13	8%
Nc1nc(-c2ccccc2)c(-c2ccccc2)s1	-10%	5%	8%	-11%	-1	5%
NC(=O)c1ccc(N2CCN(c3ccc(O)cc3)CC2)c([N+](=O)[O-])c1	-3%	-9%	10%	5µM*	5	0%
CC(C)=C1C(=O)NN(c2ccc(F)c(Cl)c2)C1=O	1%	24%	-1%	25µM*	3	-12%
CCCc1nnc(NC(=O)Cn2cnc3ccccc3c2=O)s1	-1%	3%	-1%	10%	2	3%
Cc1nc(C(=O)N2CCc3c([nH]c4ccccc34)C2c2ccccn2)cs1 (stereo unspecified)	-8%	?	?	16µM*	2	-4%
O=C(NNc1nc2ccccc2nc1C(F)(F)F)c1ccccc1	-18%	-6%	-4%	11µM*	-2	-8%
CC1(C)CC(=O)C2=C(C1)NC1=C(C(=O)c3ccccc31)C2c1ccccc1 (stereo unspecified)	-5%	?	-4%	-21%	3	-2%
CC(Nc1nc(-c2ccccc2)nc2ccccc12)c1ccccc1 (stereo unspecified)	-1%	5µM*	-1%	-12%	5	-1%
Cc1ccc(NC(=O)COC(=O)c2sccc2C)cc1S(=O)(=O)N1CCOCC1	-4%	3%	-9%	6%	5	1%
Cc1cc(C(C#N)c2cccc(Cl)c2)n2ncnc2n1 (stereo unspecified)	-5%	-3%	5%	?	5	3%
O=C(NCc1ccccn1)C(=O)NN=C1CCCCCCC1	2%	9%	-8%	32µM*	-5[21.1 µM]	2%
O=C(Cn1cnc2c(nnn2Cc2ccc(Cl)cc2)c1=O)OCc1ccccc1	5%	-5%	2%	3%	-10	3%
COc1ccc(-c2cc(=O)c(C(=O)c3ccc(C)cc3)n[nH]2)cc1	?	27%	11%	6%	11	40µM*
